Laboratory results reported in PubChem BioAssay (Tox21).
Records with an inconclusive call do not appear. Where a structure was tested more than once in an assay, its records may differ in their call. Calls of active or inactive are those of the source. Unless noted, the call rests on the fitted dose curve.

Experiments:
[1] = qHTS assay to identify small molecule antagonists of the sonic hedgehog signaling (Shh) pathway (AID 1259369); further: nearly all actives have a fitted effect of over 45% in size; further: potency means the concentration at half of the fitted maximal effect
In short: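 Read-out is luminescence from a firefly luciferase gene controlled by the Gli1 response element, in 3T3Gli1-Luc cells pre-incubated 4hr then exposed to compounds and conditioned medium for 24hr.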

[2] = molecular target: Estrogen receptor beta (Homo sapiens) (UniProt Q92731); test: qHTS assay to identify small molecule antagonists of the estrogen receptor beta (ER-beta) signaling pathway (AID 1259378; active means well fitted inhibition curve with a large enough effect in the signal ratio in the repeat runs, not every such curve was filed as active; the % refers to the signal ratio; further: potency means the concentration at half of the fitted maximal effect)
Sequence of Estrogen receptor beta (Homo sapiens) (Q92731 whole entry, looked up): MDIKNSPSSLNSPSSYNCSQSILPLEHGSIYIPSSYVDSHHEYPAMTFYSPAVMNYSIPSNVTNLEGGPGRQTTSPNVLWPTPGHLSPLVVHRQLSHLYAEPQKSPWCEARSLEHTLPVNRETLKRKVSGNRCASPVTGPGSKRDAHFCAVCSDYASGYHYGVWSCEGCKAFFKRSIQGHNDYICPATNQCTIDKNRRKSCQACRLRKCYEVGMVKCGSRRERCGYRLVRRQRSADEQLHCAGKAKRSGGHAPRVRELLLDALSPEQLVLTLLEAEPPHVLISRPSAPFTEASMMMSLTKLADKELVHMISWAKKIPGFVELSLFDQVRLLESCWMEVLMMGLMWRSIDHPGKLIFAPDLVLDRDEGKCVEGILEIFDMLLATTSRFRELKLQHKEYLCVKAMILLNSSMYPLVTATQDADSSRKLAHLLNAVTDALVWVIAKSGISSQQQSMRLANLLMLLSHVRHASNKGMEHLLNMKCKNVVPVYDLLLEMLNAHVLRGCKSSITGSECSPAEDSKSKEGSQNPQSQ
In short: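 ER-beta-UAS-bla HEK293T (GripTite) cells in 2% charcoal-stripped FBS medium were preincubated 6 hr at 37C, dosed with compound, then stimulated with 1 nM E2 (final) for 16 hr; beta-lactamase reporter read by B/G FRET fluorescence after 2 hr substrate loading.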

[3] = qHTS assay to identify small molecule agonists of the androgen receptor (AR) signaling pathway in the presence of an antagonist - cell viability counter screen (AID 1259379; active means well fitted curve in the direction sought with a large enough effect in the repeat runs; an effect the other way counts as inactive or inconclusive; further: nearly all actives have a fitted effect of over 25% in size; further: potency means the concentration at half of the fitted maximal effect;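 on activity change, negative = cytotoxicity: MDA-kb2 human breast cancer cells carrying an MMTV luciferase reporter; series mostly up to about 92 µM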)
In short: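 Each compound was tested at 15 concentrations on MDA-kb2 cells in the presence of 3.0uM nilutamide. Viability was measured by CellTiter-Fluor fluorescence after a 16 hr incubation at 37C in a CO2-free atmosphere.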

[4] = qHTS assay to identify small molecule agonists of the estrogen receptor beta (ER-beta) signaling pathway - cell viability counter screen (AID 1259380; active means well fitted curve in the direction sought with a large enough effect in the repeat runs; an effect the other way counts as inactive or inconclusive; further: nearly all actives have a fitted effect of over 30% in size; further: potency means the concentration at half of the fitted maximal effect)
In short: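 Compounds dissolved in DMSO were pin-transferred onto ER-beta-UAS-bla HEK293T cells that had settled 6 hr, and exposure ran 16 hr at 37C. Following the reporter read, CellTiter-Glo luminescence after 30 min at room temperature indicated cytotoxicity.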

[5] = qHTS assay to identify small molecule antagonists of the estrogen receptor beta (ER-beta) signaling pathway - cell viability counter screen (AID 1259382; active means well fitted curve in the direction sought with a large enough effect in the repeat runs; an effect the other way counts as inactive or inconclusive; further: nearly all actives have a fitted effect of over 55% in size; further: potency means the concentration at half of the fitted maximal effect; on activity change, negative = cytotoxicity: series mostly up to about 92 µM)
In short: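 CellTiter-Glo ATP luminescence measured after the LiveBLAzer read in the same wells; ER-beta-UAS-bla HEK293T cells, 16 hr compound treatment with 1nM 17-beta-estradiol agonist at 37C, 5% CO2.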

[6] = molecular target: Estrogen receptor (Homo sapiens) (UniProt P03372); test: qHTS assay to identify small molecule agonists of the estrogen receptor alpha (ER-alpha) signaling pathway in the presence of an antagonist (AID 1259383); further: nearly all actives have a fitted effect of over 15% in size; further: potency means the concentration at half of the fitted maximal effect; on activation: top concentration of the series differs between compounds
Sequence of Estrogen receptor (Homo sapiens) (P03372 whole entry, looked up): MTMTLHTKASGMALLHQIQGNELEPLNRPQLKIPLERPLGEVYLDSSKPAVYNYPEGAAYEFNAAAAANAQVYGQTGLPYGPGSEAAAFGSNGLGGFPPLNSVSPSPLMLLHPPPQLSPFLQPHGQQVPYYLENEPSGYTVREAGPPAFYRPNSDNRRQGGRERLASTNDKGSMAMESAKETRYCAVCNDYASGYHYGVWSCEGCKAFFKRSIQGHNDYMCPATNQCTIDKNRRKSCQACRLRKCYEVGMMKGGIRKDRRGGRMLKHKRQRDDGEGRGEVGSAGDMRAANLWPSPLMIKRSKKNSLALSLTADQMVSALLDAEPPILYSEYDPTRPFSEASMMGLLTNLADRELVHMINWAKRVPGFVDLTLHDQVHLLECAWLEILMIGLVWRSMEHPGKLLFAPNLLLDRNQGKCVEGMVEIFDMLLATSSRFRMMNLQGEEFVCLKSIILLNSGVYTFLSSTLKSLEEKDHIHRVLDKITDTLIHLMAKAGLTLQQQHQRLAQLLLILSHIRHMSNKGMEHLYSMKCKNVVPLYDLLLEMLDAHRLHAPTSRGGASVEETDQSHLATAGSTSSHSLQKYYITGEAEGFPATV
In short: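 Luminescent ERE-luciferase reporter, VM7Luc4E2 cells (endogenous ER-alpha); 10.0nM ICI-182,780 final; 15-point compound titration; 22hr at 37C; ONE-Glo, 30min RT.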

[7] = qHTS assay to identify small molecule agonists or antagonists of the thyroid stimulating hormone receptor (TSHR) signaling pathway - wild type cell line counter screen (AID 1259384)
In short: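 Wild-type HEK293 cells were plated 18 h at 37 C/5% CO2, pin-dosed with compound plus Ro20-1724 medium, held 30 min at room temperature, then given cAMP-d2 and anti-cAMP-cryptate; fluorescence was read after 1 h. Fifteen concentrations, triplicate.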

[8] = molecular target: Thyrotropin receptor (Homo sapiens) (UniProt P16473); test: qHTS assay to identify small molecule antagonists of the thyroid stimulating hormone receptor (TSHR) signaling pathway (AID 1259385); further: nearly all actives have a fitted effect of over 20% in size; further: potency means the concentration at half of the fitted maximal effect
Sequence of Thyrotropin receptor (Homo sapiens) (P16473 whole entry, looked up): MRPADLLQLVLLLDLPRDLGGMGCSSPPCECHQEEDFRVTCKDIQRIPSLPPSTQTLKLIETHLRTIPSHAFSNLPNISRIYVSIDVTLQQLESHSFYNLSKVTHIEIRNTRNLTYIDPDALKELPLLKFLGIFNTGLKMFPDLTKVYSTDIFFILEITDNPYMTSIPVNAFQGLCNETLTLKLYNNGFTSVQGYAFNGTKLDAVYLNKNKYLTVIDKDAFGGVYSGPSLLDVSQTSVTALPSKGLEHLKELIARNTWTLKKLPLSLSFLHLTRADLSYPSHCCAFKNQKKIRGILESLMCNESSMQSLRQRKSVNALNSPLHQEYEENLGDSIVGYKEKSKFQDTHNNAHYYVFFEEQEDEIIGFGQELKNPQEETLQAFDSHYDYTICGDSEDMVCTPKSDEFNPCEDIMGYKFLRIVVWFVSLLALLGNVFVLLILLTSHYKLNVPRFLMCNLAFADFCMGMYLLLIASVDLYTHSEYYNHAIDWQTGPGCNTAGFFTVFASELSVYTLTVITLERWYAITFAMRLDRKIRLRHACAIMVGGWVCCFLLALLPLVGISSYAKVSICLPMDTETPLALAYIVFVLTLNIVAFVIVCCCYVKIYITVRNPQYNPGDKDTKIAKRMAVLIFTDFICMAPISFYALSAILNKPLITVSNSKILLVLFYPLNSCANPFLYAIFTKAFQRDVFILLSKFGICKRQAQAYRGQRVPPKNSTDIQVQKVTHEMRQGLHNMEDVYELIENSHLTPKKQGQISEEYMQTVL
In short: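 TSHR-HEK293 cells were plated and held 18 h at 37C/5% CO2, then given compound plus Ro20-1724 and stimulated with TSH at 1.5 ng/mL final. After 30 min at room temperature, cAMP was detected with cAMP-d2/anti-cAMP-cryptate (1 h) by fluorescence.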

[9] = molecular target: Estrogen receptor beta (Homo sapiens) (UniProt Q92731); test: qHTS assay to identify small molecule agonists of the estrogen receptor beta (ER-beta) signaling pathway (AID 1259377; active means well fitted activation curve with a large enough effect in the signal ratio in the repeat runs, not every such curve was filed as active; the % refers to the signal ratio)
In short: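 Read-out: beta-lactamase FRET fluorescence. Cell line: ER-beta-UAS-bla HEK293T in 2% charcoal-stripped FBS. Exposure: 16 hr at 37C. Substrate step: 2 h at room temperature.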

[10] = molecular target: Androgen receptor (Homo sapiens) (UniProt P10275); test: qHTS assay to identify small molecule agonists of the androgen receptor (AR) signaling pathway in the presence of an antagonist (AID 1259381); further: nearly all actives have a fitted effect of over 15% in size
Sequence of Androgen receptor (Homo sapiens) (P10275 whole entry, looked up): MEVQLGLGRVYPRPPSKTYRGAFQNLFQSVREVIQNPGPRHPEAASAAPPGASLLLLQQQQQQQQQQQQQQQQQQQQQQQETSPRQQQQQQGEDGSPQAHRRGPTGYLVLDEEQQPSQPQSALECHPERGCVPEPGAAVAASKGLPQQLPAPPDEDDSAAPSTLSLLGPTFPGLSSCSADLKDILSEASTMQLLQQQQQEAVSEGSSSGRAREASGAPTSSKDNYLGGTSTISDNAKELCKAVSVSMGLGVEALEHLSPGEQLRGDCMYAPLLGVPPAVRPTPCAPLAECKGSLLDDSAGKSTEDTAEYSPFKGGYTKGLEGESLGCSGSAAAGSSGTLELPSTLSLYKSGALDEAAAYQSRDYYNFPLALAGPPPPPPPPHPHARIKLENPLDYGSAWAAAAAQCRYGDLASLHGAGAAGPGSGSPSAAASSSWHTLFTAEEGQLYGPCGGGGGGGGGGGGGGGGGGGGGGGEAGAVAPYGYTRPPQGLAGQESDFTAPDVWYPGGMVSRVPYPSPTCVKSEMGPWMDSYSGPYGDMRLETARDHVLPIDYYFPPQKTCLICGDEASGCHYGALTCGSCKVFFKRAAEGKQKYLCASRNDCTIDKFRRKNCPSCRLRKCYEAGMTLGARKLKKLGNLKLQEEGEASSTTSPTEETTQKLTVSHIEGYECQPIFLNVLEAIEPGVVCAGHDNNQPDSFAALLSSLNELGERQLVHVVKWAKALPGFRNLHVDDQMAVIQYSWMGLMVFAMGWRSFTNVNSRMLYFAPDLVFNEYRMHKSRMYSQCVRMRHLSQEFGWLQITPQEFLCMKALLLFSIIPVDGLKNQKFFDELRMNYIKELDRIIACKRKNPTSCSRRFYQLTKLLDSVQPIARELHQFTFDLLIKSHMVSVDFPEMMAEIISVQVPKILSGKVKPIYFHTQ
In short: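 Plated MDA-kb2 cells (3,000/well) were pre-incubated 5hr, given nilutamide (3.0uM final) or buffer, then dosed with compounds in DMSO at 15 concentrations. Luciferase activity was quantified by luminescence after 16hr at 37C.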
On the % scale 0 is the no-effect control and ±100 the full control effect.

CCCCCCCCCCCCCCCCBr
inactive: activity change, negative = inhibition [1] 18.7% [at 19 µM] | activity, negative = inhibition [2] 8% [at 19 µM] | activity change, negative = cytotoxicity [3] 1.54% [at 19 µM] | activity change, negative = cytotoxicity [4] 2.84% [at 19 µM] | activity change, negative = cytotoxicity [5] -0.0957% [at 19 µM] | activation [6] -0.645% [at 19 µM] | cAMP activity change [7] -0.461% [at 18.9 µM] | activity change, negative = inhibition [8] -0.923% [at 19 µM]

CCOC(=O)/C=C/C(=O)O
inactive: Potency [1] | Potency [2] | Potency [3] | Potency [4] | Potency [5] | Potency [6] | outcome [7] | Potency [8]

Cc1oncc1C(=O)Nc1ccc(C(F)(F)F)cc1
3.06 µM (active) and inactive: Potency [6]
inactive: Potency [9] | Potency [4] | Potency [5] | outcome [7] | Potency [8]
27.3 µM (active) and inactive: Potency [1]

Cc1c(C(=O)NN2CCCCC2)nn(-c2ccc(Cl)cc2Cl)c1-c1ccc(Cl)cc1
inactive: Potency [1] | Potency [9] | Potency [5] | Potency [6] | outcome [7] | Potency [8]

Cc1cc2nc3ccc(=[N+](C)C)cc-3sc2cc1N
inactive: Potency [9] | Potency [6]
active: Potency [1] 2.66 µM | Potency [4] 4.22 µM

CN(C)C(=O)Nc1ccc(Oc2ccc(Cl)cc2)cc1
inactive: Potency [1] | Potency [9] | Potency [4] | Potency [5] | outcome [7] | Potency [8]

CCCCN(CCCC)C(=S)SSC(=S)N(CCCC)CCCC
inactive: Potency [9] | Potency [4] | Potency [6] | outcome [7] | Potency [8]
active: Potency [1] 1.91 µM

CO[C@H]1O[C@H](CO)[C@@H](O)[C@H](O)[C@H]1O
inactive: Potency [1] | Potency [2] | Potency [3] | Potency [4] | Potency [5] | outcome [7] | Potency [8]

CCn1nc(C)c2c1C(=O)NCC(c1ccc(O)cc1)=N2
inactive: Potency [2] | Potency [3] | Potency [4] | Potency [5] | outcome [7]
active: Potency [1] 0.0122 µM

CC(C)(O)c1ccccc1CC[C@@H](SCC1(CC(=O)O)CC1)c1cccc(/C=C/c2ccc3ccc(Cl)cc3n2)c1
inactive: Potency [1] | Potency [2] | Potency [3] | Potency [10] | Potency [5] | Potency [6] | outcome [7] | Potency [8]

CNCCCC1c2ccccc2C=Cc2ccccc21
active: Potency [1] 9.44 µM | Potency [2] 11.9 µM | Potency [4] 23.7 µM | Potency [5] 18.8 µM | Potency [8] 26.6 µM
inactive: Potency [6] | outcome [7]

CC(=O)Nc1ccc(N)cc1
inactive: Potency [1] | Potency [2] | Potency [3] | Potency [4] | Potency [5] | Potency [6] | outcome [7] | Potency [8]

CCNC(=O)N1CCN(CCCC(c2ccc(F)cc2)c2ccc(F)cc2)CC1
inactive: Potency [5] | Potency [6] | outcome [7] | Potency [8]
active: Potency [1] 3.35 µM | Potency [2] 21.1 µM | Potency [3] 26.6 µM

C=CC(=C)CCCC(C)(C)OC(C)=O
inactive: Potency [1] | Potency [2] | Potency [3] | Potency [4] | Potency [10] | Potency [5] | outcome [7] | Potency [8]

CCCCOC(=O)CCS
inactive: Potency [1] | Potency [2] | Potency [3] | Potency [4] | Potency [5] | Potency [6] | outcome [7] | Potency [8]

COC(OC)(C(=O)c1ccccc1)c1ccccc1
inactive: Potency [1] | Potency [2] | Potency [3] | Potency [4] | Potency [5] | outcome [7] | Potency [8]

CCCCCCCCCCCCCCC[C@H](O)[C@@H](N)CO
inactive: Potency [1] | Potency [2] | Potency [3] | Potency [4] | Potency [10] | Potency [5] | Potency [6] | outcome [7]
active: Potency [8] 26.6 µM

Cc1cc(C(=C2C=CC(=Nc3ccc(S(=O)(=O)O)cc3S(=O)(=O)O)C=C2)c2ccc(Nc3ccc(S(=O)(=O)O)cc3)cc2)ccc1N
inactive: Potency [1] | Potency [2] | Potency [3] | Potency [4] | Potency [5] | Potency [6]

CC(=N\O)/C(C)=N/O
inactive: Potency [1] | Potency [2] | Potency [3] | Potency [4] | Potency [5] | outcome [7] | Potency [8]

O=C(CCC1CCN(Cc2ccccc2)CC1)c1ccc2c(c1)NCCCC2
active: Potency [1] 10.6 µM | Potency [3] 29.8 µM
inactive: Potency [2] | Potency [10] | Potency [5] | Potency [6] | outcome [7]

CCOC(=O)c1ccccc1OC
inactive: Potency [1] | Potency [2] | Potency [3] | Potency [4] | Potency [5] | outcome [7] | Potency [8]

CCOC(=O)C(C)Oc1ccc(Oc2nc3ccc(Cl)cc3o2)cc1 (centres undefined)
inactive: Potency [1] | Potency [3] | Potency [4] | Potency [10] | Potency [5]

CCCCCCCCCCCC(=O)[O][Sn]([CH2]CCC)([CH2]CCC)[O]C(=O)CCCCCCCCCCC
inactive: Potency [1] | Potency [9] | Potency [4] | Potency [5] | outcome [7] | Potency [8]

COc1cc2ncnc(Nc3ccc(F)c(Cl)c3)c2cc1OCCCN1CCOCC1
inactive: Potency [6] | outcome [7] | Potency [8]
active: Potency [1] 15 µM | Potency [2] 7.5 µM | Potency [4] 6.68 µM

O=S(=O)(c1ccccc1)c1ccc(Cl)cc1
inactive: Potency [1] | Potency [9] | Potency [4] | Potency [5] | Potency [6] | outcome [7] | Potency [8]

CCCOCCOCCO
inactive: Potency [1] | Potency [9] | Potency [4] | Potency [5] | Potency [6] | outcome [7] | Potency [8]

Cc1cc(O)c2c(O)c3c(O)cccc3cc2c1
inactive: Potency [1] | Potency [9] | Potency [4] | Potency [5] | outcome [7] | Potency [8]
